Whole data set: some 110,000 compounds, median “z-score” near -0.1, cut for the highest 2% near 2. The sample as a whole holds a higher share of the highest values than the screen did. Activity calls are given as the source filed them.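 Rule for the calls: active = z-score in the third read window above 3 or below -3; inactive = the rest.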
target: Metabotropic glutamate receptor 8 (Rattus norvegicus) (UniProt P70579); assay: rat mGluR8 modulators via GIRK flux, primary screen, cell-based, thallium flux, HTS (AID 488969); conditions: HEK293 rat mGluR8, GIRK (G protein-gated inwardly rectifying potassium channel) thallium flux, FluoZin2; at 10 µM; stronger effect = higher value; submaximal glutamate (EC20) added with thallium
Sequence (P70579 whole entry, looked up): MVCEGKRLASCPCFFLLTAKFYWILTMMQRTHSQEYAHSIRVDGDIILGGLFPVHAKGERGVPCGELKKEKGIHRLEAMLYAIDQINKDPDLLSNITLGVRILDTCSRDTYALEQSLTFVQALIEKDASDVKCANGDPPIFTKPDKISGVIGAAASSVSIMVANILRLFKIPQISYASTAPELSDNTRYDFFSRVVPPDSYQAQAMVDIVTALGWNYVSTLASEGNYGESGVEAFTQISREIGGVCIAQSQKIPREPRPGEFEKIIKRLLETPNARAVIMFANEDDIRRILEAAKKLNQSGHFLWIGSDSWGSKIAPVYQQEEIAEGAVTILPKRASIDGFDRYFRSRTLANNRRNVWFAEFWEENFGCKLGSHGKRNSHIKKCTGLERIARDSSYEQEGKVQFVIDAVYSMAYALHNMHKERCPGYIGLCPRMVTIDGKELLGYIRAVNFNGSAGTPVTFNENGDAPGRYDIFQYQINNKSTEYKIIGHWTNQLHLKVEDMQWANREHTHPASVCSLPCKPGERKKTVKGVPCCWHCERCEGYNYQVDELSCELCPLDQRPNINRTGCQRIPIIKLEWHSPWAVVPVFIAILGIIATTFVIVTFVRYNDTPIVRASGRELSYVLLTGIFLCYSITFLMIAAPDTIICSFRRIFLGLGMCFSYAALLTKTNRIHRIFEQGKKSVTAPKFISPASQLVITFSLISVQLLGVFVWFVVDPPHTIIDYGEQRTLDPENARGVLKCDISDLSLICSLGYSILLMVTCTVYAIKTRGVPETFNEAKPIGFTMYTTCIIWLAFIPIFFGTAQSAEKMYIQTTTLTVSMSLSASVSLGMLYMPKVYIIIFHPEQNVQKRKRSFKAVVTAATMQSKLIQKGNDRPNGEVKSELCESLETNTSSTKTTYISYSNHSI

Compound | z-score
COc1ccccc1OCc1ccc(C(=O)NN)cc1 | -0.037
C=CCn1c(=N)n(CC(=O)OCC)c2ccccc21 | 0.534
c1ccc2c(-c3nnc4n3CCCCC4)cc(-c3ccncc3)nc2c1 | 0.284
CCC(C)Nc1nc(CN2CCOCC2)nc2sc3c(c12)CCC3 (centres undefined) | -0.57
COc1cc(C2Nn3c(nnc3-c3ccccc3OC)S2)ccc1O (centres undefined) | -0.0272
COc1cc(C)c(N)cc1C(C)C | 2.12
Cc1ccc(N(CC(=O)Nc2ccccc2C(=O)N2CCOCC2)S(C)(=O)=O)cc1 | 0.00258
O=C(Nc1ccc(F)cc1)c1ccccc1 | -0.000317
COc1cccc(N2CC(C(=O)Nc3nnc(SCc4cccnc4)s3)CC2=O)c1 (centres undefined) | 0.711
CCOc1cc(C(=S)N2CCC(O)CC2)ccc1OS(=O)(=O)c1ccc(Br)cc1 | 0.875
O=C(NC(=S)Nc1ccc(N2CCCC2)cc1)c1ccccc1[N+](=O)[O-] | 0.0592
Clc1ccc(/C=N/Nc2nn[nH]n2)cc1 | -1.27
S=c1[nH]nc(-c2ccc3ccccc3n2)n1-c1ccccc1Cl | 0.0824
O=C1NC(=Nc2cccc(Cl)c2)SC1Cc1cccc(Cl)c1Cl (centres undefined) | -0.324
C#CCOC(=O)C(NC(=O)c1ccccc1)=C1CCCCC1 | -0.603
O=C(Cc1ccccc1)Nc1ccc(N2CCOCC2)cc1N1CCOCC1 | -0.544
CCn1cc(C(=O)N2CCN(Cc3ccc4c(c3)OCO4)CC2)c(=O)c2ccc(C)nc21 | -0.451
CC(C)CCNC(=S)Nc1ccc(F)cc1 | 0.97
CCc1ccc(NS(=O)(=O)c2cc(OC)ccc2OC)cc1 | -0.868
S=C(Nc1ccccc1Cl)Nc1ccc(Cl)cc1Cl | 5.05 (active)
Cc1cc2c(cc1C)C(c1ccccc1Br)CC(=O)N2 (centres undefined) | 0.617
COc1cc(C(=S)N2CCCCC2)ccc1O | 0.0785
CCOC(=O)/C(N=Nc1c(Br)cc(Br)cc1Br)=C(\C)O | 0.239
CCCCOC(=O)c1ccc(NC(=O)/C=C/c2cccs2)cc1 | -0.063
O=C(CCNC(=O)Cn1ccc2ccccc2c1=O)NCCc1ccccc1Cl | -0.0359
Cc1ccccc1C(=O)NC(=S)Nc1ccc(Oc2ccc(Cl)cc2)cc1 | 2.74
Cc1ccccc1CSc1nnc(NC(=O)C2COc3ccccc3O2)s1 (centres undefined) | 0.0129

Compound | z-score
O=C(c1ccccc1)n1ccn(-c2ccccc2)c1=S | -1.09
CCOc1ccc2c(c1)c(N=NC(=N)N)c(O)n2C | -0.224
O=C(CSCc1cnn(-c2ccccc2)c1-n1cccc1)NCc1ccc2c(c1)OCO2 | 0.533
CCN1CCCC1CNC(=O)C(=O)Nc1ccc(OC)cc1 (centres undefined) | 0.521
Cc1ccc2cc(CN(Cc3cccs3)Cc3nnnn3CC3CCCO3)c(=O)[nH]c2c1 (centres undefined) | -0.0837
O=C(c1ccc(-c2ccccc2)cc1)N1CCN(c2ncccn2)CC1 | 3.97 (active)
CN(C)C(CNC(=O)CCCc1c[nH]c2ccccc12)c1ccco1 (centres undefined) | -0.0945
Cc1ccc(C)c(OCC(=O)NCCN(C)C)c1 | 0.356
CS(=O)(=O)N(CC(=O)O)c1ccc2c(c1)OCO2 | -2.86
Cc1ccc(NC(=O)CSCCc2ccccn2)nc1 | 0.022
O=C(Nc1cccc(F)c1)C1CCN(C(=O)c2ccccc2Cl)CC1 | -0.486
O=C(C1=C(O)/C(=C/c2ccc(O)cc2)CCC1)C(F)(F)F | 0.181
Cc1cccc(OCC(=O)Nc2sc3c(c2C#N)CCC3)c1 | -0.312
Nc1c(C(O)(C(F)(F)F)C(F)(F)F)cc(C(O)(C(F)(F)F)C(F)(F)F)c2ccccc12 | 0.066
CCCCNC(=S)N/N=C/C1=CCC2CC1C2(C)C (centres undefined) | 1.99
N=c1sccn1CC(=O)Nc1ccc(S(=O)(=O)N2CCOCC2)cc1 | 2.19
CCN1CCN(CCn2c(=S)[nH]c3ccccc3c2=O)CC1 | 0.66
COC(=O)c1ccccc1NC(=O)CN(C)S(=O)(=O)c1ccc(OC)cc1 | 0.195
CCOC(=O)C1CCCN(C(=O)c2cc(-c3ccc(C)cc3)on2)C1 (centres undefined) | -0.235
O=c1c2c3c(sc2nc2n1CCCCC2)CCC3 | -0.21
Cc1ccc(Cl)c(OCC(=O)Nc2sc(C)c(C)c2C#N)c1 | 0.877
COc1ccc(C)cc1NC(=O)C(=O)NNC(=O)c1ccco1 | 4.89 (active)
COc1cc2cc(CN(CCc3ccccc3C)C(=S)NCCCN(C)C)c(=O)[nH]c2cc1OC | 0.66
CCOc1ccc(-c2nnn(CC(=O)NCc3ccco3)n2)cc1 | 0.0502
Cc1nc(NCCc2ccc(S(N)(=O)=O)cc2)c2c(C)c(C)sc2n1 | 6.05 (active)
CCOc1ccc(N2C(=O)/C(=C/c3cc(OC)c(OC)c(OC)c3)N(CC(=O)OC)C2=S)cc1 | 14.1 (active)
CCOC(=O)c1sc2ncnc(NCc3ccco3)c2c1C | 14.7 (active)
